Assay results from PubChem BioAssay (EPA / NIEHS).
Inconclusive results are not listed. Active and inactive are the calls of the source. The calls were made as follows: active = hit-call score of the fitted dose curve at least 0.9, where 1 is the maximum; inconclusive = response in the unintended direction; inactive = score below 0.9.

Test: ACEA_AR_agonist_AUC_viability: ACEA Biosciences xCELLigence Real-Time Cell Analysis on Androgen Receptor Agonism for Viability (AID 2283775)
Method in brief: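 Viability endpoint from xCELLigence impedance in 22Rv1 prostate cells at 80 h. Eight-point series, 100 uM maximum final.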

Q: Which outcome does the source give for COC(=O)C1CCC(C(=O)OC)CC1 (configuration not stated) here?
A: inactive

Q: With CC(CCl)OP(=O)(OC(C)CCl)OC(C)CCl (configuration not stated) as the molecule, how does the outcome read?
A: inactive

Q: For CCCCCCOC(=O)c1ccccc1O, which outcome is on record?
A: inactive

Q: Which outcome does the source give for CC/C=C\CCOC(C)=O here?
A: inactive

Q: For [Co], which outcome is on record?
A: inactive

Q: Which outcome does the source give for CNC(=S)NC here?
A: inactive

Q: With CC(C)OC(=O)c1ccccc1C(=O)OC(C)C as the molecule, how does the outcome read?
A: inactive

Q: Which outcome does the source give for OC[C@@H](O)[C@@H](O)[C@H](O)[C@@H](O)CO here?
A: inactive

Q: For CC(Cc1ccc(O)c(O)c1)C(C)Cc1ccc(O)c(O)c1 (configuration not stated), which outcome is on record?
A: inactive

Q: Which outcome does the source give for C#C[C@]1(O)CC[C@H]2[C@@H]3CCc4cc(OC)ccc4[C@H]3CC[C@@]21C here?
A: inactive

Q: With c1ccc(B(c2ccccc2)c2ccccc2)cc1 as the molecule, how does the outcome read?
A: inactive

Q: Which outcome does the source give for O=S(=O)(O)c1ccc2ccccc2c1 here?
A: inactive

Q: For CCCCCCOC(=O)c1ccccc1, which outcome is on record?
A: inactive

Q: For C1COCCN1, which outcome is on record?
A: inactive

Test: ACEA_AR_antagonist_AUC_viability: ACEA Biosciences xCELLigence Real-Time Cell Analysis on Androgen Receptor Antagonism for Viability (AID 2283776);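 also: 22Rv1 human prostate cancer cells growing on impedance electrode plates; area under impedance growth curve at 80 h after dosing as viability; hits lower the growth signal relative to DMSO meaning cytotoxicity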
Method in brief: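 Viability endpoint from label-free cell-index monitoring: 22Rv1 cultures treated with an eight-point 1:4 dilution series starting at 100 uM final, AUC at 80 h fitted against DMSO.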

Q: Which outcome does the source give for COC(=O)C1CCC(C(=O)OC)CC1 (configuration not stated) here?
A: inactive

Q: With CC(CCl)OP(=O)(OC(C)CCl)OC(C)CCl (configuration not stated) as the molecule, how does the outcome read?
A: inactive

Q: For C(=C(c1ccccc1)c1ccccc1)c1ccccc1, which outcome is on record?
A: inactive

Q: For CCCCCCOC(=O)c1ccccc1O, which outcome is on record?
A: inactive

Q: With CN(C)Cc1ccccc1O as the molecule, how does the outcome read?
A: inactive

Q: With CC/C=C\CCOC(C)=O as the molecule, how does the outcome read?
A: inactive

Q: With CNC(=S)NC as the molecule, how does the outcome read?
A: inactive

Q: With CC(C)OC(=O)c1ccccc1C(=O)OC(C)C as the molecule, how does the outcome read?
A: inactive

Q: For OC[C@@H](O)[C@@H](O)[C@H](O)[C@@H](O)CO, which outcome is on record?
A: inactive

Q: For CC(Cc1ccc(O)c(O)c1)C(C)Cc1ccc(O)c(O)c1 (configuration not stated), which outcome is on record?
A: inactive

Q: With O=C(OCCOCCOCCOC(=O)c1ccccc1)c1ccccc1 as the molecule, how does the AC50 read?
A: 195 nM (active)

Q: For CCCCCCC(C)OC(=O)CCCCC(=O)OC(C)CCCCCC (configuration not stated), which outcome is on record?
A: inactive

Q: With CCCCC(CC)COP(=O)(O)OCC(CC)CCCC (configuration not stated) as the molecule, how does the outcome read?
A: inactive

Q: Which outcome does the source give for C#C[C@]1(O)CC[C@H]2[C@@H]3CCc4cc(OC)ccc4[C@H]3CC[C@@]21C here?
A: inactive

Q: Which outcome does the source give for c1ccc(B(c2ccccc2)c2ccccc2)cc1 here?
A: inactive

Q: For O=S(=O)(O)c1ccc2ccccc2c1, which outcome is on record?
A: inactive

Q: With C1COCCN1 as the molecule, how does the outcome read?
A: inactive

Q: For Cc1cc(C)cc(O)c1, which outcome is on record?
A: inactive
